Experimental data reported in the supplement of paper PMC6555819.

What was measured:
Experiment in all cases: PBM binding z-score (relative to random genomic background probes); higher = stronger binding; sequences stand for … in GC…GCGATTGACAGCGTAGAATGAAGG
[1] = tested on: RARb homodimer (NR concentration 270 nM)
Procedure, shortened: (§1)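 Custom Agilent 4×180K protein-binding microarrays carried double-stranded probes, each with a 34-nt variable region. These regions held direct-repeat seeds, single-nucleotide variants, half-site ablations and random human genomic background sequences. Ligand-free nuclear receptor dimers were incubated on the arrays for 1 h, antibodies against each partner (one per run) detected binding, and scanned fluorescence was regression-normalized. Binding z-scores take the random background probes as reference.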

[2] = tested on: RARg:RXRa (NR concentration 270 nM, RXRa partner concentration 90 nM)
Procedure, shortened: as §1

[3] = tested on: RARg homodimer (NR concentration 270 nM)
Procedure, shortened: as §1

[4] = tested on: RXRa DBDmut IVT, anti-RXR (DBD mutation: RXRa K156A/R161A, NR concentration 90 nM)
Procedure, shortened: as §1

[5] = tested on: RXRa homodimer (NR concentration 180 nM)
Procedure, shortened: as §1

[6] = tested on: THRa:RXRa (NR concentration 90 nM, RXRa partner concentration 90 nM)
Procedure, shortened: as §1

[7] = tested on: THRa homodimer (NR concentration 90 nM)
Procedure, shortened: as §1

[8] = tested on: VDR:RXRa (NR concentration 270 nM, RXRa partner concentration 90 nM)
Procedure, shortened: as §1

[9] = tested on: VDR homodimer (NR concentration 270 nM)
Procedure, shortened: as §1

| Sequence | PBM binding z-score [1] | PBM binding z-score [2] | PBM binding z-score [3] | PBM binding z-score [4] | PBM binding z-score [5] | PBM binding z-score [6] | PBM binding z-score [7] | PBM binding z-score [8] | PBM binding z-score [9] |
| --- | --- | --- | --- | --- | --- | --- | --- | --- | --- |
| CGAACTCGGTCACCAGGACAGTGAAGAGGTTGGA | 1.97 | 2.47 | 3.48 | 0.319 | 1.01 | 1.86 | 0.326 | 1.87 | 0.21 |
| AATACAGGGTCACTAGGCCAGAGTGGGTACGAAT | 3.17 | 5.09 | 4.79 | 2.59 | 5.4 | 3.29 | 1.4 | 3.97 | 3.06 |
| ATATGGAGGTTAGGGTCATTCAGAAAGTAGGGAA | 3.98 | 4.17 | 2.98 | 2.42 | 5.24 | 4.27 | 3.55 | 4.64 | 3.4 |
| CTATGTAGGTTAAGGGGCTCATTCAGTTTGAAAG | 0.464 | 0.537 | 0.331 | 0.357 | 0.409 | 0.521 | 0.0604 | 0.993 | 0.323 |
| TCGAGTAGATTACGGGGGCATTCAGGGATGAAGA | 1.26 | 1.41 | 0.834 | 1.65 | 1.35 | 3.66 | 0.874 | 2.83 | 3.02 |
| TCGAGTAGGTTACGGGGGCATTCTGGGATGAAGA | 2.05 | 3.25 | 2.19 | 1.74 | 2.52 | 3.32 | 1.3 | 3.65 | 3.52 |
| TAGCCTAGGTCAGATCGGGCGAGTATACGCTATA | 2.27 | 2.7 | 3.68 | -0.51 | 1.44 | 3.15 | -0.0987 | 0.506 | -0.405 |
| CCAGACAGGTGAAAGGTAACTCACTCTGGTACGC | 0.88 | 1.34 | 0.948 | 0.0725 | 2.37 | 1.03 | -0.0395 | 0.767 | -0.0544 |
| TTTAGTTGGTCAAAGGTCACACACTCGAAATGCG | 5.1 | 7.25 | 6.17 | 1.17 | 8.07 | 4.04 | 2.03 | 5.36 | 2.6 |
| ATAGGTAGGTTAGGGTCATTCAGAAAGTAGGGAA | 3.99 | 4.32 | 4.06 | 2.36 | 5.28 | 4.76 | 3.77 | 5.05 | 4.51 |
| TTACAAAGGTGAGCTGAGGTCGTTGATCCAACTC | 2.56 | 2.97 | 2.69 | 0.365 | 2.51 | 4.84 | 1.73 | 5.58 | 2.57 |
| TTACGAAGGTGAAAGGTCGTTGATGCACGCCTTG | 2.49 | 4.08 | 2.19 | 0.342 | 5.5 | 2.33 | 0.141 | 3.25 | 1.25 |
| TCGAGTAGGTTACGGTGGCATTCAGGGATGAAGA | 0.0468 | 0.487 | 0.23 | -0.239 | 0.829 | 0.835 | -0.365 | 0.16 | -0.35 |
| ATATGTAGGTTAGCTGGCGTCATTCAGACTAGGC | -0.15 | 0.427 | 0.556 | -0.166 | 0.485 | -0.223 | -0.829 | -0.12 | -0.39 |
| CGAACTAGGTCACCCGGACAGTGAAGAGGTTGGA | 3.23 | 4.48 | 5.44 | 1.27 | 2.93 | 2.98 | 1.47 | 2.69 | 1.13 |
| ATCTGTAGGTTAGGGTCATTCAGAAAGTAGGGAA | 3.65 | 4.2 | 3.96 | 2.35 | 5.32 | 4.19 | 3.53 | 4.35 | 4.36 |
| TCTACTTGGTCACGGAGGTCACACACGACGGGTA | 4.43 | 5.15 | 5.47 | 1.33 | 5.3 | 3.6 | 3.15 | 5.85 | 3.56 |
| GCTTACGGGTCAAAGGTTATAACATGAATAGAAT | 3.48 | 6.91 | 4.77 | 2.43 | 9.77 | 4.13 | 0.296 | 5.68 | 1.8 |
| CGAACTAGGTCACCAGGACAGGGAAGAGGTTGGA | 3.18 | 4.35 | 4.97 | 1.23 | 2.96 | 3.26 | 1.9 | 1.91 | 0.549 |
| TAGCCTAGGCCATGGGCCAGTATACCACGCGAAC | -0.0202 | -0.148 | 0.285 | -1.69 | -0.256 | -0.253 | -0.645 | -0.852 | -0.837 |
| CCTGCTAGTTCATGGTCAGCTAATCTACAGTATG | 0.96 | 0.833 | 1.06 | 2.43 | 0.309 | 0.298 | -0.142 | 0.708 | 1.09 |
| ATCGAAAGGTCGAAGGTGAGTCTACCCACCCGAA | 2.48 | 4.41 | 3.67 | 0.805 | 5.11 | 2.24 | -0.0307 | 3.08 | 0.891 |
| CGAACTAGGTCAAAGGACAGTCAAAGGCGACGTA | 3.04 | 4.11 | 4.5 | 1.74 | 3.05 | 2.54 | 0.161 | 1.69 | 0.43 |
| CCTACTGGGCCAAAAAGGCCATTGATGCCGATAA | 0.855 | 0.216 | 0.242 | -0.537 | -0.173 | 0.0885 | -0.514 | 0.326 | -0.0566 |
| ATATGTAGATTAGGGTCATTCAGAAAGTAGGGAA | 3.09 | 3.47 | 2.29 | 2.09 | 4.53 | 3.9 | 2.95 | 4.06 | 3.14 |
| CAAACTAGGTCAAGGTCAAAGTAGGTTTGTGCCA | 5.18 | 6.25 | 6.86 | 3.11 | 6.11 | 4.6 | 3.96 | 5.54 | 4.8 |

| Sequence | PBM binding z-score [1] | PBM binding z-score [2] | PBM binding z-score [3] | PBM binding z-score [4] | PBM binding z-score [5] | PBM binding z-score [6] | PBM binding z-score [7] | PBM binding z-score [8] | PBM binding z-score [9] |
| --- | --- | --- | --- | --- | --- | --- | --- | --- | --- |
| GCTGCTAGGTCAACTGATGGTCAGCTAGAGCTCG | 3.68 | 5.23 | 5.53 | 1.73 | 2.87 | 3.1 | 1.07 | 1.5 | 0.0219 |
| ATATGTAGGTTAGGGTCATTCAAAAAGTAGGGAA | 3.59 | 4.25 | 3.19 | 2.67 | 5.4 | 4.28 | 3.27 | 4.58 | 3.17 |
| ATATGTAGGTTAGGGTCCTTCAGAAAGTAGGGAA | 0.958 | 0.561 | 0.821 | 0.642 | 0.851 | 1.21 | 0.898 | 0.818 | 0.793 |
| ATCGAAAGGTCGTGAAGTGAGTATACAGAAAGGC | 2.17 | 3.85 | 3.56 | 1.38 | 4.35 | 2.18 | 0.0261 | 3.26 | 1.02 |
| CTATGTAGGTTAAGGGGGTTATTCAGTTTGAAAG | 2.15 | 2.55 | 1.56 | 1.43 | 2.57 | 2.53 | 1.4 | 5.71 | 3.24 |
| TCGACTAGGTTACGGGGGCATTCAGGGATGAAGA | 2.54 | 3.66 | 3.14 | 2.55 | 2.88 | 4.1 | 1.91 | 4.04 | 3.72 |
| CTGAGTAGGTTACGAGGGGGCATTCAGTGCGAAT | 2.18 | 3.13 | 2.47 | 1.46 | 1.72 | 3.67 | 0.778 | 5.14 | 3.31 |
| TAGCCTAGGTCATGGGCCTGTATACCACGCGAAC | 3.34 | 4.47 | 4.67 | 0.485 | 3.9 | 3.23 | 1.31 | 1.98 | 0.584 |
| CAAACTAGGTCACCGGAAAGTCAAAGTCCGCATG | 3.86 | 5.17 | 5.86 | 2.01 | 3.89 | 3.54 | 1.8 | 2.61 | 0.741 |
| ATATGTAGGTTAGCTGGGGTCATTCCGACTAGGC | 3.77 | 4.05 | 2.78 | 1.93 | 5.24 | 4.98 | 3.21 | 6.1 | 5.2 |
| ATAGAAAGGTCGAAGGTGAGTATACCCACCCGAA | 2.36 | 4.23 | 3.8 | 0.55 | 4.9 | 2 | 0.0452 | 2.88 | 0.757 |
| TAGCCTAGGTGATTGGGCCAGTATAGTACGCATC | -0.159 | -0.276 | -0.119 | -0.669 | -0.198 | -0.224 | -0.512 | -0.57 | -0.67 |
| GGAACTAGGGCAAAGTTGATAGCATCTGTCGACG | 0.866 | 1.07 | 1.15 | 0.644 | 0.592 | 0.234 | -0.621 | -0.0768 | -0.235 |
| CGAACTAGGTCACCAGGACGGTGAAGAGGTTGGA | 3.1 | 4.28 | 5.25 | 0.756 | 3.01 | 3.04 | 0.961 | 1.77 | 0.435 |
| ACTAGTAGGCCAAGGGTCACTCAAGATTAGTCCG | 3.88 | 4.22 | 4.21 | 0.602 | 4.54 | 2.6 | 0.197 | 2.93 | 1.36 |
| CAAGCTAGGTCAAAGGTCAAAGTCGAGCCAACCA | 5.17 | 9.17 | 8.1 | 3.05 | 10.6 | 4.96 | 1.45 | 6.9 | 3.39 |
| CTATGTAGGTTAAGGAGGTCATTCAGTTTGAAAG | 3.79 | 3.89 | 3.37 | 1.97 | 4.07 | 3.68 | 1.59 | 6.83 | 4.47 |
| CCGAGTAGGTTACGACGGGGCATTCAGTGCGAAT | 0.791 | 0.882 | 0.746 | -0.202 | 0.769 | 2 | -0.61 | 1.49 | 0.32 |
| ATATGTAGGTTCCATCCGGGTCATTCAGGCTATG | 2.11 | 1.65 | 1.19 | 0.91 | 2.18 | 3.44 | 2.32 | 3.22 | 2.91 |
| CGAACTAGGGCAAAGGACAGTGAAAGGCGACGTA | 1.44 | 1.1 | 1.87 | 0.227 | -0.0436 | 0.0548 | -0.953 | -0.612 | -0.515 |
| CGTCCAAGGTCAAAGGTCAGCGAAGAGATGACGG | 5.39 | 8.99 | 8.41 | 3.72 | 10.4 | 5.06 | 2.63 | 6.91 | 3.77 |
| ATATGTAGGTTAGGATCATTCAGAAAGTAGGGAA | 0.531 | 0.593 | 0.675 | 0.541 | 1.01 | 0.577 | 0.347 | 0.744 | 0.616 |
| CGAACTAGGTCATCAGGACAGTGAAGAGGTTGGA | 3.22 | 4.14 | 4.73 | 1.67 | 2.99 | 3.38 | 1.97 | 1.89 | 0.876 |
| ACTAGTTGGTCAGCTGAGGTCACACTCAATTCGG | 4.47 | 3.93 | 4.09 | 1.5 | 3.92 | 5.01 | 4.85 | 4.54 | 3.27 |
| GCTGCTCGGTCAACTGATGGTCAGCTAAAGCTCG | 2.15 | 2.42 | 3.21 | -0.121 | -0.0356 | 0.0227 | -0.551 | -0.285 | -0.439 |
| CGAACTAGGTCCAAGGACAGTGAAAGGCGACGTA | 0.38 | 0.00598 | 0.386 | 0.946 | 0.00981 | 1.39 | 0.672 | -0.332 | -0.041 |
